Test results: PubChem BioAssay AID1159580 (chemical genetic matrix, 2015)
Several values for one entry are separate records, joined by “and”; a condition that tells them apart may be missing. Equal values may be shown once. Screen size: about 5,500 compounds; about 2,000 (36%) were called active. About 18% were inconclusive and are not listed. No stated cut-off is given here; in the data, active means normalized growth mostly below about 0.91 (no sharp cut-off); inconclusive means no clear call, values can overlap the other calls; inactive means mostly above about 0.92. This is one part of the list.

Test: chemical genetic growth profiling, strain panel (AID 1159580);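 further: tested at 20 µM; growth read once vehicle control cultures reached saturation at 30 °C; 1 = growth at the plate median or of vehicle wells; lower values mean less growth of the strain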
Details: S. cerevisiae deletion strains, growth OD

Measured: normalized growth

C[C@@H](N)[C@@H](O)c1ccccc1
inactive: locus YAL021C, strain ccr4, hits give low values 0.991 | locus YAL030W, strain snc1, hits give low values 0.98 | locus YBL061C, strain skt5, hits give low values 1.01 | locus YBR009C, strain hhf1, hits give low values 1 | locus YBR021W, strain FUR4, hits give low values 1.05 | locus YBR023C, strain chs3, hits give low values 0.997 | locus YBR171W, strain sec66, hits give low values 1 | locus YBR229C, strain ROT2, hits give low values 0.967 | locus YBR231C, strain swc5, hits give low values 0.969 | locus YBR279W, strain paf1, hits give low values 1.01 | locus YCL011C, strain gbp2, hits give low values 0.994 | locus YCL016C, strain dcc1, hits give low values 0.985 | locus YCL029C, strain bik1, hits give low values 0.982 | locus YCL069W, strain vba3, hits give low values 1 | locus YCR088W, strain abp1, hits give low values 0.992 | locus YDL005C, strain med2, hits give low values 0.977 | locus YDL035C, strain GPR1, hits give low values 1 | locus YDL040C, strain nat1, hits give low values 1 | locus YDL074C, strain BRE1, hits give low values 1.05 | locus YDL101C, strain DUN1, hits give low values 0.983 | locus YDL134C, strain PPH21, hits give low values 0.987 | locus YDL185W, strain tfp1, hits give low values 0.966 | locus YDL192W, strain arf1, hits give low values 1.02 | locus YDR001C, strain nth1, hits give low values 1.01 | locus YDR069C, strain doa4, hits give low values 0.985 | locus YDR101C, strain arx1, hits give low values 0.989 | locus YDR137W, strain rgp1, hits give low values 0.862 | locus YDR150W, strain NUM1, hits give low values 0.994 | locus YDR159W, strain sac3, hits give low values 0.949 | locus YDR162C, strain NBP2, hits give low values 0.951 | locus YDR195W, strain ref2 0.988 | locus YDR297W, strain sur2, hits give low values 0.994 | locus YDR318W, strain mcm21, hits give low values 0.978 | locus YDR334W, strain swr1, hits give low values 0.997 | locus YDR335W, strain msn5, hits give low values 0.988 | locus YDR388W, hits give low values 0.994 | locus YDR392W, strain spt3, hits give low values 0.955 | locus YDR502C, strain sam2, hits give low values 0.991 | locus YEL003W, strain gim4, hits give low values 0.995 | locus YEL037C, strain rad23, hits give low values 1.01 | locus YEL061C, strain CIN8 (second series), hits give low values 0.993 | locus YEL061C, strain CIN8, hits give low values 0.987 | locus YER015W, strain faa2, hits give low values 0.995 | locus YER016W, strain bim1, hits give low values 0.975 | locus YER110C, hits give low values 0.974 | locus YER111C, strain swi4, hits give low values 0.981 | locus YER155C, strain BEM2 (second series), hits give low values 0.973 | locus YER155C, strain BEM2, hits give low values 1.02 | locus YER167W, strain BCK2, hits give low values 0.999 | locus YFR010W, strain ubp6, hits give low values 1 | locus YGL078C, strain dbp3, hits give low values 0.991 | locus YGL086W, strain mad1, hits give low values 1.03 | locus YGL167C, strain pmr1, hits give low values 0.999 | locus YGL173C, strain kem1, hits give low values 0.993 | locus YGL227W, strain vid30, hits give low values 1.01 | locus YGL240W, strain doc1, hits give low values 1 | locus YGL248W, strain PDE1, hits give low values 0.974 | locus YGL253W, strain hxk2, hits give low values 0.99 | locus YGR135W, strain pre9, hits give low values 0.949 | locus YGR252W, strain gcn5, hits give low values 0.968 | locus YHR013C, strain ard1, hits give low values 0.975 | locus YHR027C, strain rpn1, hits give low values 1 | locus YHR030C, strain SLT2, hits give low values 1 and 1.03 | locus YHR079C, strain IRE1 (second series), hits give low values 0.993 | locus YHR079C, strain IRE1, hits give low values 1.02 | locus YHR094C, strain hxt1, hits give low values 0.973 | locus YHR129C, strain ARP1, hits give low values 0.997 | locus YHR142W, strain chs7, hits give low values 0.971 | locus YHR200W, strain rpn10, hits give low values 0.997 | locus YIL066C, strain RNR3, hits give low values 0.966 | locus YIL073C, strain SPO22, hits give low values 1.03 | locus YIL125W, strain kgd1, hits give low values 0.986 | locus YIR030C, strain dcg1, hits give low values 0.999 | locus YJL092W, strain hpr5, hits give low values 1 | locus YJL095W, strain BCK1 (second series), hits give low values 0.999 | locus YJL095W, strain BCK1, hits give low values 0.928 and 1.01 | locus YJL115W, strain asf1, hits give low values 0.991 | locus YJL129C, strain trk1, hits give low values 0.992 | locus YJL134W, strain LCB3, hits give low values 0.988 | locus YJL154C, strain vps35, hits give low values 0.993 | locus YJL164C, strain tpk1, hits give low values 1.01 | locus YJL166W, strain qcr8, hits give low values 0.983 | locus YJL168C, strain set2, hits give low values 1.01 | locus YJL187C, strain SWE1 (second series), hits give low values 0.964 | locus YJR043C, strain POL32, hits give low values 1.01 | locus YJR066W, strain TOR1, hits give low values 0.942 | locus YJR075W, strain HOC1, hits give low values 0.984 | locus YKL009W, strain mrt4, hits give low values 1.04 | locus YKL068W, hits give low values 0.978 | locus YKL085W, strain MDH1 (second series), hits give low values 0.998 | locus YKL085W, strain MDH1, hits give low values 0.998 | locus YKL160W, strain elf1, hits give low values 0.974 | locus YKR001C, strain vps1, hits give low values 1.01 | locus YKR026C, strain gcn3, hits give low values 1.02 | locus YKR091W, strain srl3, hits give low values 0.987 | locus YLL001W, strain dnm1, hits give low values 1.01 | locus YLL026W, hits give low values 0.995 | locus YLL041C, strain sdh2, hits give low values 1.01 | locus YLR027C, strain aat2, hits give low values 0.995 | locus YLR039C, strain RIC1, hits give low values 0.953 | locus YLR058C, strain SHM2, hits give low values 0.978 | locus YLR102C, strain apc9, hits give low values 0.99 | locus YLR113W, strain HOG1, hits give low values 1.03 | locus YLR221C, strain rsa3, hits give low values 0.994 | locus YLR258W, strain gsy2, hits give low values 1.01 | locus YLR262C, strain YPT6, hits give low values 0.927 | locus YLR268W, strain sec22, hits give low values 0.988 | locus YLR320W, strain mms22, hits give low values 0.955 | locus YLR330W, strain CHS5, hits give low values 0.997 | locus YLR342W, strain FKS1 (second series), hits give low values 1.06 | locus YLR342W, strain FKS1, hits give low values 0.995 | locus YLR357W, strain rsc2, hits give low values 0.988 | locus YLR370C, strain arc18, hits give low values 1 | locus YLR371W, strain rom2, hits give low values 0.975 | locus YLR384C, strain iki3, hits give low values 0.977 | locus YLR418C, strain cdc73, hits give low values 0.939 | locus YML016C, strain PPZ1, hits give low values 0.994 | locus YML032C, strain rad52, hits give low values 0.967 | locus YML120C, strain ndi1, hits give low values 0.992 | locus YML124C, strain tub3, hits give low values 0.993 | locus YMR058W, strain fet3, hits give low values 0.972 | locus YMR078C, strain ctf18, hits give low values 1.01 | locus YMR125W, strain sto1, hits give low values 0.983 | locus YMR129W, hits give low values 0.997 | locus YMR205C, strain PFK2, hits give low values 0.998 | locus YMR223W, strain ubp8, hits give low values 0.964 | locus YMR231W, strain pep5, hits give low values 1 | locus YMR263W, strain SAP30, hits give low values 0.987 | locus YMR307W, strain GAS1, hits give low values 1.09 | locus YNL067W, strain RPL9B, hits give low values 0.975 | locus YNL071W, strain lat1, hits give low values 0.989 | locus YNL153C, strain GIM3, hits give low values 0.974 | locus YNL183C, strain NPR1, hits give low values 0.929 | locus YNL209W, strain ssb2, hits give low values 1.01 | locus YNL233W, strain BNI4, hits give low values 1 | locus YNL248C, strain rpa49, hits give low values 0.99 | locus YNL250W, strain rad50, hits give low values 0.992 | locus YNL271C, strain bni1, hits give low values 0.995 | locus YNL298W, strain CLA4, hits give low values 0.982 | locus YNL307C, strain MCK1, hits give low values 0.984 | locus YNL322C, strain KRE1 (second series), hits give low values 0.99 | locus YNR049C, strain mso1, hits give low values 1.01 | locus YNR052C, strain pop2, hits give low values 0.973 | locus YOL006C, strain TOP1, hits give low values 1.02 | locus YOL012C, strain htz1 1.02 | locus YOL147C, strain pex11, hits give low values 0.996 | locus YOR001W, strain rrp6, hits give low values 1 | locus YOR061W, strain CKA2, hits give low values 0.98 | locus YOR069W, strain VPS5, hits give low values 1 | locus YOR070C, strain gyp1, hits give low values 0.999 | locus YOR080W, strain dia2, hits give low values 1 | locus YOR083W, strain WHI5, hits give low values 0.948 | locus YOR106W, strain vam3, hits give low values 1 | locus YOR136W, strain idh2, hits give low values 0.993 | locus YOR144C, strain elg1, hits give low values 0.989 | locus YOR184W, strain ser1, hits give low values 1.01 | locus YOR231W, strain MKK1, hits give low values 1.01 | locus YOR265W, strain rbl2, hits give low values 0.993 | locus YOR270C, strain vph1, hits give low values 0.9 | locus YOR290C, strain snf2, hits give low values 0.993 | locus YOR316C, strain cot1, hits give low values 0.985 | locus YPL051W, strain arl3, hits give low values 0.981 | locus YPL078C, strain atp4, hits give low values 0.98 | locus YPL106C, strain sse1, hits give low values 1 | locus YPL240C, strain hsp82, hits give low values 1 | locus YPL241C, strain CIN2, hits give low values 0.989 | locus YPL256C, strain CLN2, hits give low values 1.03 | locus YPR119W, strain clb2, hits give low values 1.01 | locus YPR141C, strain kar3, hits give low values 0.994 | locus YPR163C, strain tif3, hits give low values 0.971 | locus YPR167C, strain met16, hits give low values 1 | strain wtn01, hits give low values 1.03
active: locus YAL026C, strain drs2, hits give low values 0.89 | locus YLR262C, strain YPT6 (second series), hits give low values 0.823
